Laboratory results from PubChem BioAssay (EPA / NIEHS).
Values joined by “and” are separate entries in the source; they are usually repeats but may differ in a detail not shown here. Equal entries are not always repeated. Records with an inconclusive call do not appear. A structure can be active in one record and inactive in another. Active and inactive are the calls of the source. How the source made its calls, unless noted: active means hit-call score of the fitted dose curve at least 0.9, where 1 is the maximum; inactive means score below 0.9.

Experiments:
[1] = ATG_M_06_TRANS: Attagene TRANS-FACTORIAL HepG2 Assay for M06 Transcription Factor (Internal Marker) (AID 2282983; active means hit-call score of the fitted dose curve at least 0.9, where 1 is the maximum;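 further: reporter transcript level by RT-PCR then capillary electrophoresis fluorescence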); conditions: HepG2 Attagene TRANS M06 internal marker reporter
How it was run: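 Read-out: fluorescent reporter cDNA fragments resolved by capillary electrophoresis after RT-PCR and HpaI cut. Source cells were HepG2 carrying transfected multi-reporter GAL4 constructs, dosed 24 h. Increase over DMSO control analysed.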

[2] = biological target: Nuclear receptor subfamily 4 group A member 2 (Homo sapiens) (UniProt P43354); test: ATG_NURR1_TRANS: Attagene TRANS-FACTORIAL HepG2 Assay for human Nuclear Receptor Related Protein 1 (NURR1) (AID 2282985; active means hit-call score of the fitted dose curve at least 0.9, where 1 is the maximum); conditions: HepG2 Attagene TRANS reporter, mRNA readout
How it was run: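 Measures transcriptional activation by an exogenous NR-Gal4 chimera in transfected HepG2 liver cells. After 24 h, reporter RNA is reverse-transcribed, amplified and resolved by capillary electrophoresis; DMSO defines baseline.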

[3] = biological target: Transcriptional activator Myb (Homo sapiens) (UniProt P10242); test: ATG_Myb_CIS: Attagene CIS-FACTORIAL HepG2 Assay for human Myeloblastosis (Myb) Proto-Oncogene Transcription Factor (AID 2282986); conditions: HepG2 Attagene CIS-FACTORIAL Myb reporter transcription; actives raise or lower the signal
How it was run: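 Multiplexed cis-reporter system in HepG2: transient transfection, 24 h treatment, mRNA readout by RT-PCR and capillary electrophoresis. Both increases and decreases are scored versus DMSO negative control.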

[4] = biological target: Nuclear respiratory factor 1 (Homo sapiens) (UniProt Q16656); test: ATG_NRF1_CIS: Attagene CIS-FACTORIAL HepG2 Assay for human Nuclear Respiratory Factor 1 (NRF1) Orphan Gene (AID 2282987); conditions: HepG2 NRF1 cis-element reporter, Attagene multiplex; actives raise or lower the signal
How it was run: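 Endogenous factor activity was captured via cis-element-driven reporter transcripts in HepG2 cells. Following 24 h chemical treatment, transcripts were quantified by RT-PCR and capillary electrophoresis.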

[5] = ATG_NFI_CIS: Attagene CIS-FACTORIAL HepG2 Assay for human Nuclear Factor I (NFI) (AID 2282989); conditions: HepG2 cis-regulatory reporter, NFI response element transcription; actives raise or lower the signal
How it was run: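 Cells: human liver HepG2, transiently transfected with promoter-regulated reporter transcription units. Exposure 24 h. Detection: fluorescent RT-PCR products separated by capillary electrophoresis, normalised to DMSO negative control.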

[6] = biological target: Myc proto-oncogene protein (Homo sapiens) (UniProt P01106); test: ATG_Myc_CIS: Attagene CIS-FACTORIAL HepG2 Assay for human Myelocytomatosis (Myc) Proto-Oncogene Transcription Factor (AID 2282990); conditions: HepG2, Attagene cis-reporter transcription factor activity; actives raise or lower the signal
How it was run: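 HepG2, transient MRTU transfection (cis promoters, endogenous TFs); 24 h dosing; TriZol RNA → oligo(dT) RT → PCR → 6-FAM primer extension → HpaI cut → CE. Bidirectional fit vs DMSO.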

[7] = ATG_NF_kB_CIS: Attagene CIS-FACTORIAL HepG2 Assay for human Nuclear Factor Kappa B (NF-kB) (AID 2282991); conditions: HepG2 Attagene cis-factorial NF-kB reporter mRNA; actives raise or lower the signal
How it was run: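 After 24 h compound incubation, transfected HepG2 cells yield total RNA; reporter cDNA is PCR-amplified, end-labelled with 6-FAM, HpaI-digested and analysed on a genetic analyser. Endogenous factor activity, DMSO-referenced bidirectional fit.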

[8] = ATG_NRF2_ARE_CIS: Attagene CIS-FACTORIAL HepG2 Assay for human Nuclear Factor Erythroid 2 Related Factor 2 (NFR2) response to Antioxidant Response Elements (ARE) (AID 2282992); conditions: HepG2 Attagene ARE/NRF2 reporter, transcription factor activity; actives raise or lower the signal;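 on AC50: reporter mRNA level measured by RT-PCR and capillary electrophoresis fluorescence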
How it was run: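 Endogenous transcription factor activity in human liver HepG2 cells is tracked via a cis-element-driven reporter within a multiplexed set. mRNA induction is read by RT-PCR and capillary electrophoresis after 24 h, with DMSO as baseline.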

[9] = ATG_Oct_MLP_CIS: Attagene CIS-FACTORIAL HepG2 Assay for human Octamer-Binding Transcription Factor (Oct) (AID 2282993); conditions: HepG2 Attagene cis-factorial Oct reporter, mRNA; actives raise or lower the signal
How it was run: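 HepG2, transient MRTU transfection, cis promoter elements; 24 h dosing; RT-PCR/CE fluorescence read-out of reporter mRNA; fit both directions vs DMSO.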

[10] = biological target: Cellular tumor antigen p53 (Homo sapiens) (UniProt P04637); test: ATG_p53_CIS: Attagene CIS-FACTORIAL HepG2 Assay for human p53 Transcription Factor (AID 2282994); conditions: HepG2 p53 cis-element reporter, Attagene mRNA; actives raise or lower the signal
How it was run: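 Steps: transfect HepG2 with multiplexed cis reporter constructs; dose chemicals 24 h; extract RNA, reverse-transcribe, PCR-amplify reporter sequences; FAM-label, HpaI-digest, resolve fragments by CE. Activity fitted both directions relative to DMSO.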

[11] = ATG_M_32_TRANS: Attagene TRANS-FACTORIAL HepG2 Assay for M32 Transcription Factor (Internal Marker) (AID 2282984; active means hit-call score of the fitted dose curve at least 0.9, where 1 is the maximum;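 further: transcript level of a background control reporter unit measured by RT-PCR and capillary electrophoresis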); conditions: HepG2 Attagene TRANS M32 internal marker reporter
How it was run: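 Cell-based TRANS-format assay in HepG2: exogenous chimeric GAL4 reporter units transiently expressed, compounds applied 24 h. Reporter mRNA detected by RT-PCR plus capillary electrophoresis; this readout is an internal background marker.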

[12] = BSK_3C_TissueFactor: BioMAP Diversity Plus: 3C Assay for Tissue Factor Biomarker Activity (AID 2282997); conditions: BioMAP 3C HUVEC, tissue factor biomarker readout; actives raise or lower the signal
How it was run: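 HUVEC, 3C system, 24 h post-dose; Tissue Factor by ELISA; bidirectional fit vs DMSO baseline.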

[13] = BSK_3C_uPAR: BioMAP Diversity Plus: 3C Assay for Urokinase-type plasminogen activator receptor (uPAR) Biomarker Activity (AID 2282998); conditions: BioMAP 3C HUVEC, uPAR biomarker ELISA; actives raise or lower the signal
How it was run: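 A multiplexed primary-cell system built on human umbilical vein endothelium was used, with chemical present for 24 h before reading. Cell-surface uPAR was detected by ELISA; signal change in either direction counted against DMSO.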

[14] = BSK_3C_VCAM1: BioMAP Diversity Plus: 3C Assay for Vascular cell adhesion molecule 1 (VCAM1) Biomarker Activity (AID 2282999); conditions: BioMAP 3C HUVEC, VCAM1 ELISA, cytokine-stimulated; actives raise or lower the signal
How it was run: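 Activity fitted in both directions relative to DMSO, with ELISA measurement of the surface marker on primary HUVEC (3C) at 24 h post-treatment; parallel SRB staining (0.1% SRB, TCA-fixed, 560 nm) flagged overt cytotoxicity.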

[15] = read-out: Intercellular Adhesion Molecule 1 (ICAM1), ICAM1 (gene 3383); test: BSK_3C_ICAM1: BioMAP Diversity Plus: 3C Assay for Intercellular Adhesion Molecule 1 (ICAM1) Biomarker Activity (AID 2283003); conditions: primary human endothelial cells (HUVEC); actives raise or lower the signal
How it was run: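 ELISA read-out of ICAM-1; HUVEC (primary human), 3C system, 24 h post-dosing; bidirectional fit vs DMSO baseline.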

[16] = biological target: human Peroxisome Proliferator-activated Receptor alpha (PPARa), PPARA (gene 5465) (UniProt Q07869); test: ATG_PPARa_TRANS: Attagene TRANS-FACTORIAL HepG2 Assay for human Peroxisome Proliferator-activated Receptor alpha (PPARa) (AID 2283001; active means hit-call score of the fitted dose curve at least 0.9, where 1 is the maximum;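 on AC50: potency for gain of reporter signal over DMSO so agonist or activator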)
How it was run: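 Transfected HepG2 cells treated with test chemical for 24 h. RNA isolated, reverse-transcribed with oligo(dT), PCR-amplified, FAM-labelled and HpaI-digested. Fragments sized by capillary electrophoresis; gain-of-signal fit relative to DMSO.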

[17] = biological target: human Peroxisome Proliferator-activated Receptor delta (PPARd), PPARD (gene 5467) (UniProt Q03181); test: ATG_PPARd_TRANS: Attagene TRANS-FACTORIAL HepG2 Assay for human Peroxisome Proliferator-activated Receptor delta (PPARd) (AID 2283002; active means hit-call score of the fitted dose curve at least 0.9, where 1 is the maximum)
How it was run: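 Transient HepG2 transfection (multiple GAL4-UAS RTUs, chimeric receptor-Gal4); 24 h dosing; total RNA → oligo(dT) RT → PCR → 6-FAM primer extension → HpaI cut → CE. Positive direction vs DMSO.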

[18] = BSK_4H_Eotaxin3: BioMAP Diversity Plus: 4H Assay for Eotaxin 3 Biomarker Activity (AID 2283000); conditions: primary human endothelial cells (HUVEC); actives raise or lower the signal;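 further: CCL26 protein level quantified by ELISA in parallel with SRB cytotoxicity check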
How it was run: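 Readout is Eotaxin-3 (CCL26) level by ELISA in primary human umbilical vein endothelial cells harvested 24 h after chemical exposure; activity fitted in both directions against DMSO control.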

[19] = biological target: human Retinoic Acid Receptor beta (RARb), RARB (gene 5915) (UniProt P10826); test: ATG_RARb_TRANS: Attagene TRANS-FACTORIAL HepG2 Assay for human Retinoic Acid Receptor beta (AID 2283004; active means hit-call score of the fitted dose curve at least 0.9, where 1 is the maximum)
How it was run: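 Readout is reporter mRNA induction: RNA reverse-transcribed, PCR-amplified, FAM-labelled, HpaI-cut and resolved by capillary electrophoresis. Transiently transfected HepG2 cells carrying exogenous NR–Gal4 chimeras were dosed for 24 h; activity fitted upward relative to DMSO.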

Measured: AC50

Sequence of Nuclear respiratory factor 1 (Homo sapiens) (Q16656 whole entry, looked up): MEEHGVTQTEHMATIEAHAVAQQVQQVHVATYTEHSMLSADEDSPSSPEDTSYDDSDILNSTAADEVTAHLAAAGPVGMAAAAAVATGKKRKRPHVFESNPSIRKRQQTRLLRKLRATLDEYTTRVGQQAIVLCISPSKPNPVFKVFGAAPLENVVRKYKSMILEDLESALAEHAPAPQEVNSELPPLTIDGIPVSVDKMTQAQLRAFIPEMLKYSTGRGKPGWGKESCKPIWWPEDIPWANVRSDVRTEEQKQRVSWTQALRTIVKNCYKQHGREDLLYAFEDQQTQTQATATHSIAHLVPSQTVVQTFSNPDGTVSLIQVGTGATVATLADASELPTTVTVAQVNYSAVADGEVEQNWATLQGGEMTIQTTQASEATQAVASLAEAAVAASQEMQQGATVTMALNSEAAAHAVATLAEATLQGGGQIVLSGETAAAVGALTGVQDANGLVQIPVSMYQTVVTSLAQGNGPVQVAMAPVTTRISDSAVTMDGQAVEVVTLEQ
Sequence of Nuclear receptor subfamily 4 group A member 2 (Homo sapiens) (P43354 whole entry, looked up, the tested form may be a part): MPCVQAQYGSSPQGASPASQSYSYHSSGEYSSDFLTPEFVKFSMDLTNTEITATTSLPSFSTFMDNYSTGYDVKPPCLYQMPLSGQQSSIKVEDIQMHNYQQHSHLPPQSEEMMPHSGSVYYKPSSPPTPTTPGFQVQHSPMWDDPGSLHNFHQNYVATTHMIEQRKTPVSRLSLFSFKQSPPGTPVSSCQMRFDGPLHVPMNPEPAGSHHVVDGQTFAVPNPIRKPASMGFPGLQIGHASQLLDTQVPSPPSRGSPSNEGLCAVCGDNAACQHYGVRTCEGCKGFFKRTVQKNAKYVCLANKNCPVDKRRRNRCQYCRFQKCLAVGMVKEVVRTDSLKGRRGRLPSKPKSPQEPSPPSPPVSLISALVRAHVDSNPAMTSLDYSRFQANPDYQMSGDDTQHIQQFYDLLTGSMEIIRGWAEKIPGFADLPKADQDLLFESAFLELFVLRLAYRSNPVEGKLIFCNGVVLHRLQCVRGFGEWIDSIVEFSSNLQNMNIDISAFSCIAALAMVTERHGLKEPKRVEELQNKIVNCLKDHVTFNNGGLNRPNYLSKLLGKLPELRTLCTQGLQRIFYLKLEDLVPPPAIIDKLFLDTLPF
Sequence of human Retinoic Acid Receptor beta (RARb), RARB (gene 5915) (P10826 whole entry, looked up, the tested form may be a part): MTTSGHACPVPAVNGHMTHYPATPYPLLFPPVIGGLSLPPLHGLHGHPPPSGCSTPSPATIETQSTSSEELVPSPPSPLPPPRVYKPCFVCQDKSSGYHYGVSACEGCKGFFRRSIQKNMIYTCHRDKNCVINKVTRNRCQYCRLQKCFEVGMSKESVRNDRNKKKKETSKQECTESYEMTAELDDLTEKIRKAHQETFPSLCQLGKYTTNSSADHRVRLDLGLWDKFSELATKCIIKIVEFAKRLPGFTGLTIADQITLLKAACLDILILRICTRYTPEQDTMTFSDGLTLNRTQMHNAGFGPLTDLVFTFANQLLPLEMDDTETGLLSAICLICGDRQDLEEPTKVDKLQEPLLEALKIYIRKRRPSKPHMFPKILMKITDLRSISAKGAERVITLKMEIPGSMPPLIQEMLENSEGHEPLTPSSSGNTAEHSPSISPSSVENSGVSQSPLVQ
Sequence of Transcriptional activator Myb (Homo sapiens) (P10242 whole entry, looked up): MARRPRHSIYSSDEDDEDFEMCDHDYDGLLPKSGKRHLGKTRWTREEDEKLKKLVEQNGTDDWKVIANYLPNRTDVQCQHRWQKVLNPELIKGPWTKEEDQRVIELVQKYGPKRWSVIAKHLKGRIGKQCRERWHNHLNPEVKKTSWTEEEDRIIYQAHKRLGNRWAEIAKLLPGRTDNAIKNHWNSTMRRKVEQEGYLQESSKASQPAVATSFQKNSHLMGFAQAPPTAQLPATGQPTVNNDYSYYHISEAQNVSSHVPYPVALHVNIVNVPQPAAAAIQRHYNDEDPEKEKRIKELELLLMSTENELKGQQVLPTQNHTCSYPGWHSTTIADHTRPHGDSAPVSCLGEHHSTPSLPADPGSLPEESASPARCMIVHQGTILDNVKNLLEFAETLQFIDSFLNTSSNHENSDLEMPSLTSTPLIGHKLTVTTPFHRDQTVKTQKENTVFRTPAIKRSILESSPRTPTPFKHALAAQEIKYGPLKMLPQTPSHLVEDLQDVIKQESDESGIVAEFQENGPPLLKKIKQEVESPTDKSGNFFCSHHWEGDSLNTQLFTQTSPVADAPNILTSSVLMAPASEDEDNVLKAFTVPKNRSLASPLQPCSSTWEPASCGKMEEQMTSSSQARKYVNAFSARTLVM
Sequence of Cellular tumor antigen p53 (Homo sapiens) (P04637 whole entry, looked up, the tested form may be a part): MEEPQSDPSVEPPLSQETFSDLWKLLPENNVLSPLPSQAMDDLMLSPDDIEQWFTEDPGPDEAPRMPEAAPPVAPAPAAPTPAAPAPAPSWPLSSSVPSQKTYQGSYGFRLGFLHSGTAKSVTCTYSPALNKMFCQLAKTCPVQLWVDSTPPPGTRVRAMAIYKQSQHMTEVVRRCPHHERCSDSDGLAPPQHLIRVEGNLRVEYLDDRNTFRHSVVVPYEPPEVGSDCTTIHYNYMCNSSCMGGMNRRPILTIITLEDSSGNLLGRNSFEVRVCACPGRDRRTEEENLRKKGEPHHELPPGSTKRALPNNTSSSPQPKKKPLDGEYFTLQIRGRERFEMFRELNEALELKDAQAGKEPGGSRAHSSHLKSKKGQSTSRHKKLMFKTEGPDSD
Sequence of Myc proto-oncogene protein (Homo sapiens) (P01106 whole entry, looked up): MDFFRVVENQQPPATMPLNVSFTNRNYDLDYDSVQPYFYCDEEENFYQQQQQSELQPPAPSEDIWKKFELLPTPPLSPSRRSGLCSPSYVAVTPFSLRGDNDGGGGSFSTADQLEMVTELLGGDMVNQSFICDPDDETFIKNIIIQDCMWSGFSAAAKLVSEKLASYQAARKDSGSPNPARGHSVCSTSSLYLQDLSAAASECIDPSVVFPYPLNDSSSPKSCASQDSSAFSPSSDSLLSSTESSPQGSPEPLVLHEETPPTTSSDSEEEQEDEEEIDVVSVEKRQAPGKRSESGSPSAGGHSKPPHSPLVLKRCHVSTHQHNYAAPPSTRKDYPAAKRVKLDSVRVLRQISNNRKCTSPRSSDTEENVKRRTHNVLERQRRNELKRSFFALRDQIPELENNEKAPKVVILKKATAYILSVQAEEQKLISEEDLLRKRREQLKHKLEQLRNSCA
Sequence of human Peroxisome Proliferator-activated Receptor alpha (PPARa), PPARA (gene 5465) (Q07869 whole entry, looked up, the tested form may be a part): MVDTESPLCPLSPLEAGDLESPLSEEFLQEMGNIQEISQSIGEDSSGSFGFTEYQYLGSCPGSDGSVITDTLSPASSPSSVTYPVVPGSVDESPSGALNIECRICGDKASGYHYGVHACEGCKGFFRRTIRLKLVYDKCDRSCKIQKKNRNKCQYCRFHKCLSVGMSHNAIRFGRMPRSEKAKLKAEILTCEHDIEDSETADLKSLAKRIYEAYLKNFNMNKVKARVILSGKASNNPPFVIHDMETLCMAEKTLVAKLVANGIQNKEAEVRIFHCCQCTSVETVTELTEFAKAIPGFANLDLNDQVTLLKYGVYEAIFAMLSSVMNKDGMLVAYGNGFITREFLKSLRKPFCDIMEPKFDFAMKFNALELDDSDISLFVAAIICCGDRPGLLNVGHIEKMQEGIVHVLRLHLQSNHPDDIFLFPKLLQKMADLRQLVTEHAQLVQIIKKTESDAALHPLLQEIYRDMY
Sequence of human Peroxisome Proliferator-activated Receptor delta (PPARd), PPARD (gene 5467) (Q03181 whole entry, looked up, the tested form may be a part): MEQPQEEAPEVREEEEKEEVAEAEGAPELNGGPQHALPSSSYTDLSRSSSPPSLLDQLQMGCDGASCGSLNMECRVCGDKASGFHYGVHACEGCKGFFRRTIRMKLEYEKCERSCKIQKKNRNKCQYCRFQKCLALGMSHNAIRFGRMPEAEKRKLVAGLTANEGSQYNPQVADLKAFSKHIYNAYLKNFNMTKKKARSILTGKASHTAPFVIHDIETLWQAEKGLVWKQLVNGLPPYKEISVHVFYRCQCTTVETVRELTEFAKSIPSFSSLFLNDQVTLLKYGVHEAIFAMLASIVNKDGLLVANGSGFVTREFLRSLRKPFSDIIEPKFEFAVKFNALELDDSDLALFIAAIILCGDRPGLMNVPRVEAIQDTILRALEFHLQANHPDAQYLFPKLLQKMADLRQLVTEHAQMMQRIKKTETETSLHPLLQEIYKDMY

N#Cc1ccccn1
inactive: [1] | [2] | [3] | [4] | [5] | [6] | [7] | [8] | [9] | [10]

Cn1sc(Cl)cc1=O
inactive: [1] | [11] | [4] | [5] | [9] | [10] | [13] | [15]
active: [7] 139 µM | [8] 135 µM | [12] 16.2 µM | [14] 36.1 µM

CN(C)N=O
inactive: [1] | [2] | [3] | [5] | [7] | [8] | [9] | [10] | [12] | [13] | [14] | [16] | [15]

Nc1ccc(N=Nc2ccc(-c3ccc(N=Nc4c(S(=O)(=O)O)cc5cc(S(=O)(=O)O)c(N=Nc6ccccc6)c(O)c5c4N)cc3)cc2)c(N)c1
inactive: [1] | [2] | [3] | [5] | [7] | [8] | [9] | [10] | [16]

C=CCc1ccc(OC)cc1
inactive: [1] | [2] | [3] | [4] | [5] | [6] | [7] | [8] | [9] | [16]

COP(=O)(OC)O/C(=C\Cl)c1cc(Cl)c(Cl)cc1Cl
inactive: [1] | [5] | [7] | [17]
active: [2] 115 µM | [3] 170 µM | [4] 66.2 µM | [6] 180 µM | [8] 25.8 µM | [9] 27.6 µM | [10] 161 µM | [16] 64.8 µM

C=C(C)C(=O)[O][Sn]([CH2]CCC)([CH2]CCC)[CH2]CCC
inactive: [1] | [3] | [4] | [5] | [7] | [10] | [16] | [17]
active: [2] 0.00168 µM | [8] 0.26 µM | [9] 0.412 µM | [12] 0.148 µM | [13] 0.148 µM | [14] 0.148 µM | [15] 0.155 µM

COc1cc(-c2ccc(N)c(OC)c2)ccc1N
active: [5] 79.8 µM | [9] 27.5 µM and 28.5 µM | [12] 4.68 µM and 3.97 µM
inactive: [1] | [2] | [3] | [5] | [6] | [7] | [8] | [10] | [13] | [18] | [16] | [15] | [19]

O=C(O)C(F)(F)C(F)(F)C(F)(F)C(F)(F)C(F)(F)C(F)(F)F
active: [8] 212 µM and 219 µM | [16] 18.2 µM and 20.7 µM
inactive: [1] | [2] | [3] | [5] | [6] | [7] | [8] | [9] | [10] | [12] | [13] | [14] | [15] | [19]
